Results from PubChem BioAssay AID504634 (The Scripps Research Institute Molecular Screening Center, 2011).
Hit rate of the full screen: of about 340,000 compounds, about 280 (0.082%) were called active. Shown is part of a subset that was picked to be rich in actives. Values without a mark were called inactive. No stated cut-off is given here; in the data, active means inhibition mostly above about 23% (no sharp cut-off); inactive means mostly below about 18%.

Target: 5-hydroxytryptamine receptor 5A (Homo sapiens) (UniProt P47898)
Experiment: inverse agonism at human 5-HT5A receptor – cell-based, luminescence, full-deck HTS, counter-screen for OPRM1-OPRD1 heterodimer inverse agonist project, primary screen (AID 504634);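 further: 0% = cells with DMSO and 100% = no-cell wells with DMSO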
Settings: HTR5A cell line, at 9.3 µM, hits give high values

Chain of 5-hydroxytryptamine receptor 5A (Homo sapiens) (P47898 whole entry, looked up): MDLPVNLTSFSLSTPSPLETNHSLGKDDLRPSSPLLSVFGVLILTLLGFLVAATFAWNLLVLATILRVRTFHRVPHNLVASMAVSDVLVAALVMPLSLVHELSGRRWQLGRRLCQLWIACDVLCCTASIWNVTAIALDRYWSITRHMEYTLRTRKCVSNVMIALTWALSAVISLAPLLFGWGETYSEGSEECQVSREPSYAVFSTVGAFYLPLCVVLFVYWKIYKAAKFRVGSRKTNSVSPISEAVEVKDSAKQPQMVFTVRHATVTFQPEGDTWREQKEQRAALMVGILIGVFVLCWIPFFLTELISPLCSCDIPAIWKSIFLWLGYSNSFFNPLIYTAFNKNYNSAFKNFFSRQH

Structure (SMILES)	inhibition
Cc1cc(C)cc(NC(=O)CSCc2cnn(-c3ccccc3)c2-n2cccc2)c1	3.55%
COc1cccc(COC(=O)C2CCN(S(=O)(=O)c3cccs3)CC2)c1OC	-12.6%
Cc1ccc(NC(=O)CSc2nc(=O)n(CCN(C)C)c3c2CCCC3)c(C)c1	8.38%
C=CCNC(=O)C1CC=CCC1C(=O)O (stereo not given)	19.4%
COc1cc(C)nc(N2CCCC(C(=O)NCC(C)C)C2)n1 (stereo not given)	-13.9%
CSc1cccc(NC(=O)C2CCCN2S(=O)(=O)c2ccc3c(c2)CCC(=O)N3)c1 (stereo not given)	-6.95%
COc1ccc(CN2CCCC(C(=O)N3CCCCC3)C2)cc1 (stereo not given)	-7.55%
CC(=O)N1CCN(c2ccc(NCc3ccc(C(C)C)cc3)cc2)CC1	-28.6%
CC1(c2ccc3ccccc3c2)NC(=O)N(CC(N)=O)C1=O (stereo not given)	1.06%
Cc1cccc(C(=O)OC(C)CN2CCCC2)c1 (stereo not given)	-16.4%
O=C(CCCOc1ccccc1)NNC(=O)c1ccc(Cl)cc1	-22.2%
CCCCn1c(N)c(N2CCOCC2)c(=O)n(CC(=O)NCCc2ccccc2)c1=O	-7.42%
COc1ccc([C@H]2CC(=O)C=C(c3ccc(CO)cc3)C2)cc1	8.13%
CC1(c2nnc(Cc3ccccc3)o2)CC(c2ccccc2F)=NO1 (stereo not given)	-30.2%
COc1ccc(CNC(=O)C(c2ccc(O)cc2)N(Cc2ccco2)C(=O)c2snc(C(N)=O)c2N)cc1 (stereo not given)	3.12%
O=S(=O)(Nc1ccc(-c2ccc(N3CCOCC3)nn2)cc1)c1cc(Cl)ccc1Cl	-25.2%
COc1ccc(OCc2nnc3n2N=C(c2ccccc2)C(CC(=O)O)S3)cc1 (stereo not given)	-14.6%
Cc1ccc2cc(CN(c3ccc(C)c(C)c3)S(C)(=O)=O)c(=O)[nH]c2c1	-3.96%
CC(C)CCN1CCN(C/C=C/c2ccco2)CC1CCO (stereo not given)	-0.83%
O=C(/C=C/c1ccc(Cl)c([N+](=O)[O-])c1)c1ccc(O)cc1	25.2% (active)
O=C(NNc1cc(Cl)cc(Cl)c1)c1c(F)cccc1Cl	5.05%
CN(C(=O)CSc1nnc(Nc2ccccc2)s1)C1CCS(=O)(=O)C1 (stereo not given)	16.5%
Nc1scc(-c2ccncc2)c1Cl	4.78%

Structure (SMILES)	inhibition
COc1ccc(-c2nnc(SC(=O)N3c4ccccc4Sc4ccccc43)o2)cc1	-1.76%
COc1ccc(/C=C/C(=O)c2cc(Br)ccc(=O)c2O)cc1	-37%
O=C(O)c1ccccc1NC(=S)NC(NC(=O)c1ccccc1[N+](=O)[O-])C(Cl)(Cl)Cl (stereo not given)	-0.92%
C=C1CCN([C@@H](Cc2ccccc2)C(=O)N2CCOCC2)S(=O)(=O)c2ccccc21	-14.5%
O=S(=O)(NC1CCCCC1N1CCC(O)CC1)c1ccc(Cl)cc1 (stereo not given)	-6.29%
CN1CCN(C2=NCCO2)CC1	13.4%
CCc1c(SCCC(=O)O)nc2ccccc2c1C	-56.3%
COc1ccc(N2CC(C)Cn3c2nc2c3c(=O)n(Cc3ccccc3F)c(=O)n2C)c(OC)c1 (stereo not given)	6.23%
CC(C)CCNC(=O)C(C)N(C(=O)Cn1nnc(-c2ccc(F)cc2)n1)C1CCCC1 (stereo not given)	-27.5%
CC[C@]1(C(=O)OC)[C@H]2C(=O)N(Cc3ccccc3)C(=O)[C@H]2[C@H]2CN=C(SCc3ccc(Cl)cc3)N21	4.46%
COc1cc(C(=O)NNC(=O)CN2C(=O)NC3(CCCC3)C2=O)cc(OC)c1OC	5.64%
COc1ccc(C#Cc2c(-c3ccc(OC)cc3)oc3ccc(-c4ccc5c(c4)OCO5)cc23)cc1	5.51%
CCCCN(C(=O)c1cccc(N2C(=O)c3ccccc3C2=O)c1)c1c(N)n(CCCC)c(=O)[nH]c1=O	-1.54%
O=C(NCCS(=O)(=O)N1CCN(c2ccc(F)cc2)CC1)c1ccc2c(c1)OCO2	9.72%
Cc1ccc(S(=O)(=O)C2(S(=O)(=O)c3ccc(C)cc3)CCCC2)cc1	-9.41%
N#Cc1ccc(C2=CC(=O)C[C@H](c3ccc(Cl)cc3)C2)cc1	-10.1%
COc1cc(N)c(Cl)cc1C(=O)OCC(=O)c1ccc2c(c1)NC(=O)CO2	10.7%
Cc1c(-c2ccccc2)cn2c1-c1ccc(C)n1CC2	-5.32%
O=C(CSc1nnc(Nc2ccccc2F)s1)NC1CCCC1	-11.3%
O=C(NCc1ccncc1)C1CCN(C(=O)c2cccc(Cl)c2)CC1	-13.3%
Cc1c(CNCCc2ccccc2)c(C(=O)O)c(C)n1-c1ccccc1	10.6%
O=C1C(Cc2ccc(O)cc2)NC(=S)N1Cc1ccccc1 (stereo not given)	-7.4%
CCOc1ccc(S(=O)(=O)Nc2cccc(C(=O)NCC3(N4CCCCC4)CCCCC3)c2)cc1	-7.44%

Structure (SMILES)	inhibition
O=C(NC(=S)Nc1cc(C(F)(F)F)ccc1N1CCOCC1)c1ccc(-c2cccc(Cl)c2)o1	12.2%
Cc1nnc(SCC(=O)N(C(C)C)C(C)C)nc1C	7.98%
CCNS(=O)(=O)c1ccc(CCC(=O)N2CCN(c3ccc(OC)cc3)CC2)cc1	8.47%
COCCn1c(SCC(=O)Nc2cc(Cl)ccc2OC)nc2c(c1=O)SC(C)C2 (stereo not given)	-31.9%
CSCCC(NC(=O)COc1ccccc1)C(=O)OCC(=O)c1cc2ccccc2o1 (stereo not given)	33.3% (active)
CCCCNC(=O)C1CCC(=O)N1CCc1ccccc1 (stereo not given)	4.38%
CCOc1ncccc1C(=O)N(CC)CC(=O)Nc1ccc(NC(C)=O)cc1	-12.8%
Cc1cc(C)n(-c2ccc(Cl)c(C(=O)O)n2)n1	39.8% (active)
NC(=O)c1cc(S(=O)(=O)NCCCc2ccco2)cs1	1.79%
Cc1cc(OC(=O)c2ccccc2Cl)ccc1N1C(=O)CCC1=O	11.2%
CC1CCCN(c2ccc(C(=O)NCCc3ccccc3)cn2)C1 (stereo not given)	-15.3%
CN1C(CC(=O)Nc2ccc(Br)cc2)c2ccccc2CC1(C)C (stereo not given)	-2.97%
CCC(C(=O)OC)n1cnc2scc(-c3ccc(C)cc3)c2c1=O (stereo not given)	18%
O=C(Nc1ccc2c(c1)C(=O)OC2)Nc1cccc2ccccc12	-14.2%
CC(=O)N(O)CCCCCNC(=O)CCC(=O)N(O)CCCCCNC(=O)CCC(=O)N(O)CCCCCNC(=O)CCC(=O)O	2.24%
COc1cc(C(=S)N2CCOCC2)cc(OC)c1OC(=O)c1ccc([N+](=O)[O-])cc1[N+](=O)[O-]	-0.97%
CCC1CCCCN1CCCNC(=O)c1cc2c(Cl)nc3ccccc3c2s1 (stereo not given)	5.42%
O=C(Cc1ccccn1)c1ccc(O)cc1O	12.8%
CCCCCc1c(C)nc(N2CCN(Cc3ccc4c(c3)OCO4)CC2)[nH]c1=O	-8.1%
O=[N+]([O-])/C=C/c1ccc2c(ccn2Cc2ccccc2)c1	29.1%
CCc1nc2ccccc2n(CCOCCOCCn2c(=O)c(CC)nc3ccccc32)c1=O	-0.84%
COc1cc(CCC(=O)Nc2ccncc2Cl)cc(OC)c1OC	6.7%
O=C(Nc1ccc(Br)c2cccnc12)c1ccc(Cn2cc([N+](=O)[O-])cn2)o1	-5.7%

Structure (SMILES)	inhibition
Cc1ccc(OCCC(=O)Nc2ccc(S(=O)(=O)Nc3nccs3)cc2)cc1	-6.52%
CCNC(=S)N1CCN(S(=O)(=O)c2ccc(Cl)s2)CC1	2.35%
CCCS(=O)(=O)N1CCN(C(=O)c2cccs2)CC1	-3.26%
O=C(CSc1nnc2ccc(-c3ccncc3)nn12)N1CCCCC1	-11.3%
Cc1cc(C)cc(C(=O)NC(CC(N)=O)c2ccc(N3CCC(N4CCCCC4)CC3)c([N+](=O)[O-])c2)c1 (stereo not given)	-1.31%
Cc1cccn2c(=O)c(C=O)c(Nc3ccc(S(N)(=O)=O)cc3)nc12	-18.2%
CCCC1NC(=O)NC(C)=C1C(=O)OCC (stereo not given)	-17.2%
C=CCn1c(SCC(=O)NC(=O)Cc2ccccc2)nc2ccccc2c1=O	4.86%
Cn1c(N)c(C(=O)COC(=O)c2cnc(Cl)c(Cl)c2)c(=O)n(C)c1=O	13.4%
COn1c(=O)c(=O)n(OC)c2ccccc21	13.4%
CC(=O)c1ccc(N2CCN(C(=O)c3ccc(Cl)c(S(=O)(=O)NC4CC4)c3)CC2)c(F)c1	-4.11%
O=C1c2ccccc2[C@@H]2C[C@@H](O)[C@H](Nc3ccccc3Cl)CCN12	-0.71%
COc1cccc(NC(=O)COC(=O)CCOc2ccccc2OC)c1	-27.4%
COc1cc(N2CCCC2)c(OC)cc1/C=C(/C#N)c1cccc(Br)c1	0.8%
O=C(NCc1ccc(F)cc1)C1CCC(CNc2c(N3CCOCC3)c(=O)c2=O)CC1 (stereo not given)	4.62%
CCc1ccc(NC(=O)CCNS(=O)(=O)c2cccs2)cc1	-3.72%
COc1ccc2oc(C(=O)N(CC(C)C)C3CCS(=O)(=O)C3)c(C)c2c1 (stereo not given)	5.04%
CCc1ccc(OCC(=O)N(Cc2ccccc2)C2CCS(=O)(=O)C2)cc1 (stereo not given)	9.5%
COc1ccc(S(=O)(=O)N2CCOC2CNC(=O)C(=O)NCc2ccc(F)cc2)cc1 (stereo not given)	7.37%
CCC1Nc2ncnc(N3CCN(c4ccccc4)CC3)c2N(Cc2ccc(Cl)cc2)C1=O (stereo not given)	72% (active)
COc1ccccc1C1=CC(=O)CCC1	2.76%
